In all, about 1,500 compounds went through this assay and about 390 (26%) were called active. Not all results are given here. Potency and affinity values are given separately. Values without a mark were called inactive. No rule for the calls is given here.
Target: Histone-lysine N-methyltransferase NSD2 (Homo sapiens) (UniProt O96028)
Assay: NSD2 methyltransferase inhibitors, dose response, biochemical, AlphaScreen, cherry-picked samples (AID 1053173);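 also: 0% = neutral control wells and -100% = positive control wells on each plate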
Settings: NSD2 H4 peptide methylation, 120 min; series mostly up to 10 µM; activity change, negative = inhibition: at the top concentration

Chain of Histone-lysine N-methyltransferase NSD2 (Homo sapiens) (O96028 whole entry, looked up): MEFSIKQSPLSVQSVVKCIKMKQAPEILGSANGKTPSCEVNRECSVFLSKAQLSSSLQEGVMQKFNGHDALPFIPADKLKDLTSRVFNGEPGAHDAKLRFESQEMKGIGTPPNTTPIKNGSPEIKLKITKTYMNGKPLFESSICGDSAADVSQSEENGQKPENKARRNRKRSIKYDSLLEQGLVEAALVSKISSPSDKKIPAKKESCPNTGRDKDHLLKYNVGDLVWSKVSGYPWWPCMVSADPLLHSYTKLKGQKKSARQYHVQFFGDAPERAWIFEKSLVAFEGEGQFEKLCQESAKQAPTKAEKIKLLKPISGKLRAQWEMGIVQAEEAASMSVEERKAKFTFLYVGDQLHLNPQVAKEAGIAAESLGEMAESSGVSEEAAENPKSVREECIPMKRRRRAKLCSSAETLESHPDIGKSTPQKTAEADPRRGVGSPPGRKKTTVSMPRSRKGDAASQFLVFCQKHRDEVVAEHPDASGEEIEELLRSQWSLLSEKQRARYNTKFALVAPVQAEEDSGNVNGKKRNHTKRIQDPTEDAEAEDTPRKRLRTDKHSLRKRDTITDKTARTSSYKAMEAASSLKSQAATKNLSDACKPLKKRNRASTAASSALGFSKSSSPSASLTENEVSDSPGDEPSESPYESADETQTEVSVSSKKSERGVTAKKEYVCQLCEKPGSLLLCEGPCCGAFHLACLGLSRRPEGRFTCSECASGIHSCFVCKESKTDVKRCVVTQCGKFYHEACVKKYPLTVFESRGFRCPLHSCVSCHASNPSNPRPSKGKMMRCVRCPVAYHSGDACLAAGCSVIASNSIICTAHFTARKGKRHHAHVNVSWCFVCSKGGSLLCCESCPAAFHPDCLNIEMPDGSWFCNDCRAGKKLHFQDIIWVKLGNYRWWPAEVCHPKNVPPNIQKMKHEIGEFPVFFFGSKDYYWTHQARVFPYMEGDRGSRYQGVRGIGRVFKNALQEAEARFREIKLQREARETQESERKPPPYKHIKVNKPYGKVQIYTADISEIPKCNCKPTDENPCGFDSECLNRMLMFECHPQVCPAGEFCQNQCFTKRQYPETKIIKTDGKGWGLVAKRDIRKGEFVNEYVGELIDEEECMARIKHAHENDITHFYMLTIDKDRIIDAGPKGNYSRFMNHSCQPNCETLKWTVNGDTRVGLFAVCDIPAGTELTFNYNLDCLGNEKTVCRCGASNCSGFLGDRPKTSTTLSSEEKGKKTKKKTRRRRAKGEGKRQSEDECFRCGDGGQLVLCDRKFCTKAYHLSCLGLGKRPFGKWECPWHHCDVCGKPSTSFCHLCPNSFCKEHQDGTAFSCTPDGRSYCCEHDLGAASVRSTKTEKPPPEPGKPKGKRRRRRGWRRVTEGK

Row | Compound | activity change, negative = inhibition [%]
1 | C=CCOc1ccc(NC(=O)C2CC(=O)N(C(C)C)C2)cc1 (stereo not given) | -0.242
2 | Oc1ccc(NCc2cccc(OCc3ccc(F)cc3)c2)cc1 | -5.89
3 | Oc1cccc(C=NCc2ccccc2)c1 | 1.51
4 | Cc1cccc(C(=O)NCC(=O)OCc2nnc(-c3ccccc3)o2)c1 | 0.7
5 | COc1ccccc1NC(=O)C(C)OC(=O)CCNS(=O)(=O)c1cccc(C(F)(F)F)c1 (stereo not given) | 1.15
6 | O=C(NCc1ccco1)c1nc(-c2ccccc2)n(-c2ccccc2)n1 | -2.2
7 | CCOc1cc(N2CCOCC2)c(OCC)cc1NC(C)C(=O)N1CCN(CC)CC1 (stereo not given) | -1.64
8 | CCCC(=O)c1ccc(O)cc1O | 0.614
9 | Cc1nc(COC(=O)c2cc(O)c3ccccc3c2O)cs1 | -1.16
10 | COCCN1CC(=O)N2C(c3cccc(C)c3)c3[nH]c4ccccc4c3C[C@H]2C1=O (stereo not given in full) | -2.11
11 | COc1ccc(C2CC(=O)c3c(C)nc(N4CCN(c5ccccc5)CC4)nc3C2)cc1 (stereo not given) | 0.827
12 | CCOCCCNC(=O)Cn1cc2c(n1)-c1c(oc(C(=O)N3CCCC3)c1C)CC2 | 0.254
13 | O=C(NC1CCCC1)c1cc(-c2ccc(Cl)cc2Cl)on1 | -3.59
14 | CC1CN(C(=O)COC(=O)/C=C/c2ccccc2)CC(C)O1 (stereo not given) | -1.51
15 | Cc1cccc(OCCn2c(=S)[nH]c3ccccc32)c1 | -3.36
16 | Cc1cccc(Nc2nc(NCc3ccco3)nc(N)c2[N+](=O)[O-])c1 | -4.37
17 | CC1=CCC2C(=O)N(c3cccc(C(=O)N(C)C4CCCCC4)c3)C(=O)C2C1 (stereo not given) | 0.384
18 | CCN(CC)CCOc1ccc(C=NNc2nc3c([nH]2)c(=O)n(C)c(=O)n3C)cc1 | -11.9
19 | COc1ccc(CNC(=O)c2nnn(-c3cccc(C(F)(F)F)c3)c2N)cc1 | 4.73
20 | CC(=O)Nc1ccc(C(=O)OCC(=O)/C(C#N)=C(\C)N)cc1 | -2.9
21 | O=C(Nc1nccs1)c1ccc2nccnc2c1 | -5.53
22 | CC1CCCCC1NC(=O)COC(=O)c1ccc2c(=O)n3c(nc2c1)CCC3 (stereo not given) | -1.1
23 | Cc1ccc(NC(=O)CCN2CCN(C/C=C/c3ccccc3)CC2)cc1C | -7.29
24 | CCCCOc1ccc(-c2ncc(N)cn2)cc1 | 7.56
25 | O=C(O)CC1S/C(=N/N=C/c2ccc(-c3ccc(Cl)cc3[N+](=O)[O-])o2)NC1=O (stereo not given) | -8.04
26 | COc1ccccc1NC(=O)c1ccc(-n2cccn2)nc1 | -1.08
27 | COc1ccccc1OCC(=O)Nc1ccccc1C(=O)N1CCCC1 | -4.11
28 | CC12CC3(C)CC(C)(C1)CC(C(=O)NC1=NCCS1)(C2)C3 | 2.75

Row | Compound | activity change, negative = inhibition [%]
29 | Cc1oc(-c2cccs2)nc1CN1CCN(C2CCCC2)C(CCO)C1 (stereo not given) | -3.19
30 | COC(=O)c1nn(C)c(=O)[nH]c1=O | 1.85
31 | CC(=O)c1c(C)[nH]c(C(=O)CSc2nnc(-c3ccco3)n2Cc2ccccc2)c1C | 3.53
32 | CC1=NN(c2ccc(S(=O)(=O)O)cc2Cl)C(=O)C1 | 4.11
33 | CCCCN(C)C(=O)C1CCN(Cc2cccc(OCc3ccccc3)c2)CC1 | -1.82
34 | O=C(NCc1ccc(F)cc1)C1CCCN1S(=O)(=O)c1ccccc1C(F)(F)F (stereo not given) | 4.09
35 | CCN1CCCC1CNC(=O)c1ccc2c(c1)N(Cc1cccc(Cl)c1)C(=O)c1ccccc1S2(=O)=O (stereo not given) | -7.05
36 | COC(=O)c1sc(S(=O)(=O)Nc2ccc(C)c(C)c2)c(C(=O)OC)c1C | -4.84
37 | COc1cc2c(oc(=O)c3cc(C)cc(OC)c32)c2c(C3OC(C)C(O)C(C)(O)C3O)ccc(O)c12 (stereo not given) | -1.96
38 | COc1cccc(C2c3c(oc4ccccc4c3=O)C(=O)N2CCCN(C)C)c1OC (stereo not given) | -0.912
39 | Cc1[nH][nH]c(=O)c1C(c1ccc2c(c1)OCO2)c1c(C)[nH][nH]c1=O | -2.41
40 | Cc1cccc(C)c1NC(=S)N(CCCN1CCN(C)CC1)Cc1cccs1 | -1.78
41 | O=C(COC(=O)c1ccc([N+](=O)[O-])s1)Nc1ccccc1 | -2.69
42 | O=C(Cc1ccc(Br)cc1)Nc1ncc([N+](=O)[O-])s1 | -2.73
43 | Cc1ccc2[nH]c3c(c2c1)CN(C(=O)CN(C)CC1OCCO1)CC3 | -1.22
44 | CN1CCCCCC1=Nc1ccc([N+](=O)[O-])cc1 | -6.03
45 | N#Cc1ccc(CSc2ncccn2)cc1 | -3.28
46 | COc1ccc2ccccc2c1C1CC(=O)N2CN(C)CSC2=C1C#N (stereo not given) | -2.35
47 | Cc1cccc(C(=O)Nc2cccc(-c3cnc4ccccc4n3)c2)c1 | 0.722
48 | C/C(=N\O)C(C)Oc1ccc(Cl)cc1 (stereo not given) | -0.765
49 | NC(=O)c1oc2ccc(Cl)cc2c1N | 2.14
50 | CCc1ccc(N2CN=c3s/c(=C\c4ccccc4)c(=O)n3C2)cc1 | -0.972
51 | CCN1CCN(Cc2nc(N)nc(Nc3ccc(C)c(C)c3)n2)CC1 | -4.72
52 | CSc1nnc2c(n1)OC=Nc1ccccc1-2 | -1.34
53 | COc1ccc(C2N(C(=O)C(F)(F)F)C(C)CN2S(=O)(=O)c2ccc(C)cc2)cc1 (stereo not given) | 3.6
54 | Nc1ccc(N(CCO)CCO)cc1 | -10.2
55 | O=C(CSCC(=O)N1CCOCC1)Nc1nc(-c2ccccc2)cs1 | 3.11
